Results on 14 compounds are retold here after PubChem BioAssay (NCATS).

Where “and” joins values, the source holds several entries; their conditions need not be identical. Equal entries are not always repeated. Records with an inconclusive call do not appear. A structure can be active in one record and inactive in another. Calls of active or inactive are those of the source. Unless noted, the call rests on the fitted dose curve; in most records, active means well fitted curve in the direction sought with a large enough effect; inconclusive means small, poorly fitted or top-dose-only effect, or another doubt; inactive means no such curve, though single readings can be large; an effect the other way counts as inactive or inconclusive.

Experiment [1] in a line: Validation screen for small molecules that induce genotoxicity in human embryonic kidney (HEK293T) cells expressing luciferase-tagged ELG1 (AID 493106). Further: 0% is about no effect. The method in brief: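 ELG1-luciferase reporter readout (ONE-Glo, 30 min, room temperature) after 16 hr compound treatment at 37 °C of HEK293T cells at 2,000 per well. Rising luminescence flags genotoxic stress.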
Experiment [2] deals with ATPase family AAA domain-containing protein 5 (Homo sapiens) (UniProt Q96QE3). Nature of the experiment: Validation screen for small molecules that inhibit ELG1-dependent DNA repair in human embryonic kidney (HEK293T) cells expressing luciferase-tagged ELG1 (AID 493107).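 Further: series mostly up to about 46 µM; on the % scale 0 is the no-effect control and ±100 the full control effect; inhibitors lower the ELG1-luciferase luminescence signal; nearly all actives have a fitted effect of over 70% in size.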 In a few lines: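 Luciferase read-out, ONE-Glo, 30 min at room temperature, follows 16 h co-exposure at 37 C of compound and the DNA-damaging agent 5-fluorouridine. Cells: HEK293T with ELG1-luciferase fusion, 2,000 per well, DMSO as vehicle.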

The target of experiment [3] is Thyrotropin-releasing hormone receptor (Homo sapiens) (UniProt P34981). Nature of the experiment: qHTS for Small Molecule Agonists and Allosteric Enhancers of Human TRH Receptor: Validation Screen for Agonists (AID 493127;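 active means calcium activation more than 3 SD above the typical response in the agonist read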;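 further: intracellular calcium rise by fluo-8 fluorescence before TRH EC20 addition; 0% is about no effect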). The following applies: TRH receptor agonist cell assay; at 2 µM; stronger effect = higher value. The method in brief:
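Compound-evoked intracellular calcium release in fluo-8-loaded TRHR cells, read kinetically on FDSS (Ex 480/Em 530, 1 s/cycle) after 23 nL pintool transfer. Agonist phase preceded 10 nM TRH EC20 addition.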
Background: qHTS replaces the single test concentration by a dilution series.

Experiment [4] is described as follows: Nrf2 qHTS screen for inhibitors: Validation (AID 493153; active means well fitted inhibition curve with a large enough effect in the main read-out, with a control signal flat, not every such curve was filed as active). The note with it: Potency: luciferase luminescence; viability change: measured here: cytotoxicity max response. In a few lines: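 Concentration-response on A549 ARE_Fluc reporter cells exposed 18-24 h at 37 C, 5% CO2. Cytotoxicity read first by CellTiter-Fluor fluorescence (Ex 405/Em 525), then Nrf2 inhibition by BugLite luminescence after 15 min.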

A short description of experiment [5]: qHTS for Inhibitors of Cell Surface uPA Generation: Validation Assay (AID 493164).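 Further: RAW 264.7 macrophage cells exposed to compound for 18 h; 0% is about no effect.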 In a few lines: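 ATP-Lite luminescence read-out: ATP remains high when uPA activity-dependent LF translocation into the cytoplasm is blocked. RAW 264.7 cells, 18 h compound exposure at 37 C; 7-point titration, 2.45 nM to 38.3 uM final.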
Experiment [6] concerns the target Galactokinase (Homo sapiens) (UniProt P51570). The experiment in a line: qHTS Validation Assay for Inhibitors of Human Galactokinase (GALK) (AID 493189). Further: 0% is about no effect. The method in brief:
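GALK (5 nM) with 35 uM ATP and 100 uM galactose in HEPES pH 8.0 with MgCl2, NaCl, DTT and BSA. Reaction ran 1 h at room temperature. Residual ATP read by Kinase-Glo Plus luminescence.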

Experiment [7] concerns the target phosphoglycerate mutase (Leishmania major) (UniProt Q4Q090). Nature of the experiment: qHTS Validation Assay to Find Inhibitors of Phosphoglycerate Mutase (AID 504548).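 Further: end-point luminescence from Kinase-GloPlus after the PGAM reaction; series mostly up to about 58 µM; on the % scale 0 is the no-effect control and ±100 the full control effect.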 The method in brief:
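Inhibition of L. major PGAM was assessed by Kinase-GloPlus luminescence following a 45-minute room-temperature reaction with enzyme at 1.25nM final.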

Experiment [8] concerns the target Ubiquitin carboxyl-terminal hydrolase 1 (Homo sapiens) (UniProt O94782). The experiment in a line: Inhibitors of USP1/UAF1: Pilot qHTS (AID 504865). Further: nearly all actives have a fitted effect of over 35% in size. Further: potency means the concentration at half of the fitted maximal effect. In a few lines: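 USP1/UAF1 complex at 1 nM preincubated 15 min at room temperature with compound, then Ub-Rho substrate added at 150 nM final. Fluorescence (480/540 nm) read kinetically in 50 mM HEPES pH 7.8, 0.5 mM EDTA, 1 mM TCEP, 0.1 mg/ml BSA, 0.01% Tween-20.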

Experiment [9] is described as follows: qHTS for Inhibitors of ATXN expression: Validation (AID 588378). Further: series mostly up to about 57 µM; on the % scale 0 is the no-effect control and ±100 the full control effect; nearly all actives have a fitted effect of over 75% in size. The method in brief: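 HEK293 cells carrying ATXN2-firefly luciferase reporter, treated with compound 24 h at 37 °C. Viability read first by CellTiter-Fluor (405/525 nm), then reporter expression by Bright-Glo luminescence; controls were a known ATXN2 expression inhibitor and a luciferase inhibitor.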

Experiment [10] deals with DNA dC->dU-editing enzyme APOBEC-3G (Homo sapiens) (UniProt Q9HC16). Nature of the experiment: qHTS for inhibitors of Vif-A3G interactions: Validation (AID 588379). Further: 0% is about no effect. The method in brief: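 Yellow fluorescence (Ex 488, Em 500-530) of Vif-coexpressing HeLa A3G-eYFP cells, scanned by Acumen cytometer, reports blocked A3G degradation. Cells plated at 700/well overnight at 37 deg C before compound addition, then a further overnight compound incubation at 37 deg C.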

Experiment [11] has as its target Bile acid receptor (Homo sapiens) (UniProt Q96RI1). Nature of the experiment: qHTS assay for small molecule antagonists of farnesoid X receptor signaling (AID 588526; calls by dose curve; further: on the % scale 0 is the no-effect control and ±100 the full control effect). In a few lines: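 Concentration-response titrations were fitted to the Hill equation for half-maximal inhibition and maximal response, with data normalised to 50 uM chenodeoxycholic acid and DMSO control wells. Cells: FXR-UAS-bla HEK293T, dialyzed FBS.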

Experiment [12] addresses Peptidyl-prolyl cis-trans isomerase NIMA-interacting 1 (Homo sapiens) (UniProt Q13526). The experiment in a line: qHTS Validation Assay to Find Inhibitors of Pin1 (AID 504536; active means well fitted inhibition curve with a large enough effect in the polarisation, with a control signal flat, not every such curve was filed as active; the % refers to the polarisation;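 further: 0% = full Pin1 enzyme wells and -100% = no-enzyme wells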). In a few lines: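 Fluorescence polarization competition: compounds (titration) displace HiFluor-488-labeled Pin1-1b peptide from Pin1 (0.3 uM final) in pH 7.5 HEPES buffer with DTT, 10 min at room temperature; %Activity normalized to no-enzyme wells, curves fitted.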

Experiment [13] is described as follows: qHTS for Inhibitors of ATXN expression: Validation of Cytotoxic Assay (AID 588349). Further: on the % scale 0 is the no-effect control and ±100 the full control effect. The method in brief: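 Cytotoxicity counter-screen: ATP-based luminescent viability (CellTiter Glo) after 72 hr exposure of HEK293 cells to a compound titration at 37 degrees C.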
Experiment [14] can be described thus: Validation screen for small molecules that induce DNA re-replication in SW480 colon adenocarcinoma cells (AID 504364). Further: 0% is about no effect. In a few lines:
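Image-based DNA content read-out: Hoechst stain 40 min, total nuclear fluorescence intensity (ex 405 nm, em 500-530 nm) after 48 h compound exposure of 250 SW480 cells/well at 37 C, 5% CO2, versus DMSO vehicle.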

Experiment [15] has as its target Phosphoglycerate kinase, glycosomal (Trypanosoma brucei brucei) (UniProt P07378). Nature of the experiment: qHTS Validation Assay to Find Inhibitors of Phosphoglycerate Kinase (AID 504547).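 Further: control wells lack PGK and mark full inhibition.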 In a few lines:
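In TEA buffer (100mM, pH 7.6) containing 5mM MgCl2 and 0.01% Tween-20, the GAPDH-coupled PGK reaction proceeded for 60 minutes at room temperature before a single luminescence reading using Kinase-Glo Plus.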

Experiment [16] has as its target Estrogen receptor (Homo sapiens) (UniProt P03372). The experiment in a line: qHTS assay for small molecule agonists of estrogen receptor alpha signaling (AID 588514; calls by dose curve;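 further: 0% = vehicle only and 100% = reference agonist; nearly all actives have a fitted effect of over 70% in size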). The method in brief:
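EC50 and efficacy came from Hill fits of beta-lactamase reporter signal (CCF4 dye, 2 h at room temperature) scaled between DMSO and 20 nM 17-beta-estradiol. Agonist mode: HEK293 ER-alpha-UAS-bla cells in charcoal/dextran-stripped serum medium, 18 h compound exposure at 37 C.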

Experiment [17] deals with Androgen receptor (Homo sapiens) (UniProt P10275). Nature of the experiment: qHTS assay for small molecule antagonists of androgen receptor signaling (AID 588516; active means well fitted curve in the direction sought with a large enough effect in the signal ratio, with a control signal flat, not every such curve was filed as active; the % refers to the signal ratio; further: on the % scale 0 is the no-effect control and ±100 the full control effect). The method in brief: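 AR-UAS-bla GripTite HEK 293 cells (2000/well) treated with compound titrations plus 10 nM R1881 for 16 h at 37C. Beta-lactamase read by CCF4 FRET (460/530 nm); IC50 from Hill fits, normalized to R1881 and DMSO control wells.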

Sequence of Thyrotropin-releasing hormone receptor (Homo sapiens) (P34981 whole entry, looked up): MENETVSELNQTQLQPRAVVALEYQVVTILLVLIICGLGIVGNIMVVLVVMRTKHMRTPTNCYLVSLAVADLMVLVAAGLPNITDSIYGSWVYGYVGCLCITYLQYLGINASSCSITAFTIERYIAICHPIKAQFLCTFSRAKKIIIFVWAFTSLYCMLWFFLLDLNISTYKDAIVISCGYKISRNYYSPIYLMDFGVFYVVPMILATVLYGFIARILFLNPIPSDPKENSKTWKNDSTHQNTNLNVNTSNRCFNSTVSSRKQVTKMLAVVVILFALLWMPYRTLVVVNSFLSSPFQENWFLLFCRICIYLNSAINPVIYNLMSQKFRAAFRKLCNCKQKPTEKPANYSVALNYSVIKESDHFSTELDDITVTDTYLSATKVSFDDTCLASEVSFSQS
Sequence of phosphoglycerate mutase (Leishmania major) (Q4Q090 1-553): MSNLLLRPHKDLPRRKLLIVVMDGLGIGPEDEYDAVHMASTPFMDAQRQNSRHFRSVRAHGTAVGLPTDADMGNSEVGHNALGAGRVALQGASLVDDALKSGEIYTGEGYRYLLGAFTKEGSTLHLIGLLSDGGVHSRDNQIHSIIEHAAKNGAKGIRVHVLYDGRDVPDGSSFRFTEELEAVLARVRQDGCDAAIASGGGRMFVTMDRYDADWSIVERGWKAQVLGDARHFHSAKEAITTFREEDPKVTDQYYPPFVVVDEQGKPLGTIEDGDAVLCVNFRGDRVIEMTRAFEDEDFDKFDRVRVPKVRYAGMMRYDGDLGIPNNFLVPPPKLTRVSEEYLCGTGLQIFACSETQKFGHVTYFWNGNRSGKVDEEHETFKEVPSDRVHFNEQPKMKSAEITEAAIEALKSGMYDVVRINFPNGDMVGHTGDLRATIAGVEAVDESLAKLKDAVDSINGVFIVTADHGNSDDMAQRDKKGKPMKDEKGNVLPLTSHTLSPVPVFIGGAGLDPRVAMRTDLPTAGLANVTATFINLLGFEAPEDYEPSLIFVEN
Sequence of Peptidyl-prolyl cis-trans isomerase NIMA-interacting 1 (Homo sapiens) (Q13526 whole entry, looked up): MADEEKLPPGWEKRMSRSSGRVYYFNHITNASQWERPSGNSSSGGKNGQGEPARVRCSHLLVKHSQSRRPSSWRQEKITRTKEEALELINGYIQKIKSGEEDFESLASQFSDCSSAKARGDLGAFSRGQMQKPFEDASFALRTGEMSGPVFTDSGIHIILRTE
Sequence of Galactokinase (Homo sapiens) (P51570 whole entry, looked up): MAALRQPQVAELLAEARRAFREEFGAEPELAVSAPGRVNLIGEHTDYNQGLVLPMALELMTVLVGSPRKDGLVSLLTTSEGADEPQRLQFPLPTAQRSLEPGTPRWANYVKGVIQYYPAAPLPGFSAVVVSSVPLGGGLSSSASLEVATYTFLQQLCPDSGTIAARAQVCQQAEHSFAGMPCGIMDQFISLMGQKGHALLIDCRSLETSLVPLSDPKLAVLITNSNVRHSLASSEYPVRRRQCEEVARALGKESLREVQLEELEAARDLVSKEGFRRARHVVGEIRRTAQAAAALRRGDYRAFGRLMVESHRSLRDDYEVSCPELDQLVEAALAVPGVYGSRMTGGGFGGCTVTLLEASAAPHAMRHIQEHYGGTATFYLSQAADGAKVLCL
Sequence of ATPase family AAA domain-containing protein 5 (Homo sapiens) (Q96QE3 whole entry, looked up, the tested form may be a part): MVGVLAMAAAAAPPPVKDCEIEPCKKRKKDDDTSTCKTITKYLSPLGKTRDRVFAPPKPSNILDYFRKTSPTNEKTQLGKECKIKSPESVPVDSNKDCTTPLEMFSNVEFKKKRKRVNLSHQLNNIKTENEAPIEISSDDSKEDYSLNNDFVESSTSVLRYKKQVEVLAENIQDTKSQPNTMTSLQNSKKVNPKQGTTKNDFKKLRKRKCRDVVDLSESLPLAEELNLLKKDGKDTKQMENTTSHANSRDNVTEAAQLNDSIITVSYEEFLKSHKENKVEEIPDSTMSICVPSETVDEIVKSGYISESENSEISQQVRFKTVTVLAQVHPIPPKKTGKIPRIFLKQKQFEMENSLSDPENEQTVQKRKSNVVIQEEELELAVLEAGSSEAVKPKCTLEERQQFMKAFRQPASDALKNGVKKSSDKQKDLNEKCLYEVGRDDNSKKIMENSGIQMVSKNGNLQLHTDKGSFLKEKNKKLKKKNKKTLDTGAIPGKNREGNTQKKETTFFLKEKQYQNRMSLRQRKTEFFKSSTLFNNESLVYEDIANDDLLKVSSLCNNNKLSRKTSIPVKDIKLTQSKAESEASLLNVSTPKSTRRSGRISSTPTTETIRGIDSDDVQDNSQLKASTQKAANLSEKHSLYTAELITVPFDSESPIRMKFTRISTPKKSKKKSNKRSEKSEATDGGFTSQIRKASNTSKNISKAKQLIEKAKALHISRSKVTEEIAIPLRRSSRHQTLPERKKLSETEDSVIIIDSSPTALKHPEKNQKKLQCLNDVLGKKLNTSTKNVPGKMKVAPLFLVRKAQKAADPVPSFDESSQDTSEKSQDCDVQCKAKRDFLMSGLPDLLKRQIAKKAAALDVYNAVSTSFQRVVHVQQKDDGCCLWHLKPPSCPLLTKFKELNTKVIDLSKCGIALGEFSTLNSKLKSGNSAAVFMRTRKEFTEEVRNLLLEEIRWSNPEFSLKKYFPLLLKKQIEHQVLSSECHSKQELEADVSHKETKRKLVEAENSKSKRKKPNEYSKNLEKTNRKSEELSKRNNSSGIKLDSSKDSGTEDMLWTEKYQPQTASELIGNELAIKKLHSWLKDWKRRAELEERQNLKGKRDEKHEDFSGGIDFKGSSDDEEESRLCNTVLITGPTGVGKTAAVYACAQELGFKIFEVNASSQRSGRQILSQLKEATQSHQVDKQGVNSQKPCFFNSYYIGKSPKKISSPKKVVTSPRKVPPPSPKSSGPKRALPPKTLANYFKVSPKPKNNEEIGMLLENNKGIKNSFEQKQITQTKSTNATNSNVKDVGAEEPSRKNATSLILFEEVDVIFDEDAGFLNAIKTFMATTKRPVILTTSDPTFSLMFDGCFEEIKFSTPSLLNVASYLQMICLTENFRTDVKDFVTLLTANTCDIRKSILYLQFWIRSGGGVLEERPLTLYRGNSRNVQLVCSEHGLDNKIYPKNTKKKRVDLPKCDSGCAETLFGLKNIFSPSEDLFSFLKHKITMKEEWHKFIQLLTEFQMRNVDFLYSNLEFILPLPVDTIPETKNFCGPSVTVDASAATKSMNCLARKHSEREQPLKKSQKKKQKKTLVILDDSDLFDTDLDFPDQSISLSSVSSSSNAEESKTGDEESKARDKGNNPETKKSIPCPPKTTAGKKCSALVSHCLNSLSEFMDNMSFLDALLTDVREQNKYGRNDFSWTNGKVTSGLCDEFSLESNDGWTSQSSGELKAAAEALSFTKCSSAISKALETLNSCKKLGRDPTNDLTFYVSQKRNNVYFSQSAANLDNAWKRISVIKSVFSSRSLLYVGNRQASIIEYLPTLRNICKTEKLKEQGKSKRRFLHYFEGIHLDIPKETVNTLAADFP
Sequence of DNA dC->dU-editing enzyme APOBEC-3G (Homo sapiens) (Q9HC16 whole entry, looked up): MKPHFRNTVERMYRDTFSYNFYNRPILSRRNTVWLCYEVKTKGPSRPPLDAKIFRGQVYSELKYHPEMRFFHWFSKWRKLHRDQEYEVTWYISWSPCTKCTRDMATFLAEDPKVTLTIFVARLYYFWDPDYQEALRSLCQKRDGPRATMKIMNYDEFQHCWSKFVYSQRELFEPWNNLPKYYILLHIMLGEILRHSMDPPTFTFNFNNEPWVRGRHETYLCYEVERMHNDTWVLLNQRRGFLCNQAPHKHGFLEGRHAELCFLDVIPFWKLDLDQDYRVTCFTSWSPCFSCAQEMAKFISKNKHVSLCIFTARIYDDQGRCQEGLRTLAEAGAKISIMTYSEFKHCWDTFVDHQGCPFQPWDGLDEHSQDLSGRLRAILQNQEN
Sequence of Ubiquitin carboxyl-terminal hydrolase 1 (Homo sapiens) (O94782 whole entry, looked up): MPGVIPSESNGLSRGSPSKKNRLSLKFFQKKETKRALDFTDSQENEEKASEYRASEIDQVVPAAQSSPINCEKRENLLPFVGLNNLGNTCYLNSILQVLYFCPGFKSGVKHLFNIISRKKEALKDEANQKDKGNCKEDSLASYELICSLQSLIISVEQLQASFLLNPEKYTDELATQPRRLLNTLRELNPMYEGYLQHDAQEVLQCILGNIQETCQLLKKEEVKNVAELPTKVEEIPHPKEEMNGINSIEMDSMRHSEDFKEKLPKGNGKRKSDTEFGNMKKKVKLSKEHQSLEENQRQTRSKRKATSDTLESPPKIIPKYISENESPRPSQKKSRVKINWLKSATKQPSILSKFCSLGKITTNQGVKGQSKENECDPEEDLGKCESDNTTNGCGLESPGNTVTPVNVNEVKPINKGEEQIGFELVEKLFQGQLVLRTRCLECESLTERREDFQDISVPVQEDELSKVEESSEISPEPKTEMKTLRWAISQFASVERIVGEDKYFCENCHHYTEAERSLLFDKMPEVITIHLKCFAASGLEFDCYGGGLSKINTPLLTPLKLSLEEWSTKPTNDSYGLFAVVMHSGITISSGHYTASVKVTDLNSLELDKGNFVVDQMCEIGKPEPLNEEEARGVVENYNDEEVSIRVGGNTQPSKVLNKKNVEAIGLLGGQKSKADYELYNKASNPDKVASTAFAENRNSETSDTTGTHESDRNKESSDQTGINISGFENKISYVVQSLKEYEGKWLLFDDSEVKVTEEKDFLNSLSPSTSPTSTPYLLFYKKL
Sequence of Phosphoglycerate kinase, glycosomal (Trypanosoma brucei brucei) (P07378 whole entry, looked up): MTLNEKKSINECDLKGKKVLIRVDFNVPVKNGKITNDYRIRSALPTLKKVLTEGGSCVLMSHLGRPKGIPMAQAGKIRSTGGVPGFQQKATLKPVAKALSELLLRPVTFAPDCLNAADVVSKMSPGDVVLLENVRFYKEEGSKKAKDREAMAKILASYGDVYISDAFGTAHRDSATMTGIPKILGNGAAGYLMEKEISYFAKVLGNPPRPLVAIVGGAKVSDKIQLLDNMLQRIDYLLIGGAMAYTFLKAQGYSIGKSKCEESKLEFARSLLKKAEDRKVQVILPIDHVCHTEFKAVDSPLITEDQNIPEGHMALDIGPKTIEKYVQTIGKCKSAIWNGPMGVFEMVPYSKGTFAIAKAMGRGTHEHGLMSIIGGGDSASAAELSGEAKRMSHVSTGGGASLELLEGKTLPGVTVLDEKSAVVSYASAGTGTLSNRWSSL

For the compound `Cn1cnc2c1c(=O)[nH]c(=O)n2C`, the Potency result in experiment [1], in [2], in experiment [4], in [6], in experiment [8] and in [9] was “inactive” each time. For the same compound, the Potency result in experiment [11] was “inactive”. Moreover, in [3], the activation was 0.562% (inactive). Further, the viability change in [4] was -9.08%. Further, the compound was classed as inactive in experiment [5], in [7] and in [10].
For `NC(=O)NO`, the Potency result in experiment [1], in [2], in [4], in [6], in [12] and in [8] was “inactive” in each case. The Potency entry in experiment [9] was “inactive”. In [3], the activation is 1.12% (inactive). The viability change in [4] is -1.36%. Also, the call in experiment [5], in experiment [7] and in experiment [13] was inactive.
For `Cc1cc(C(C)(C)C)c(O)c(C)c1CC1=NCCN1`, the Potency entry in experiment [1], in experiment [2], in experiment [4], in experiment [6], in experiment [14] and in [12] was “inactive” throughout. In addition, the Potency result in [15] and in experiment [8] was “inactive” throughout. For the same compound, in experiment [3], the activation was 1.19% (inactive). The viability change in [4] amounted to 1.24%. In addition, the compound was called inactive in experiment [5], in experiment [7] and in experiment [10].
Consider `COc1ccc(C2CNC(=O)C2)cc1OC1CCCC1` (stereo not given), for which the Potency result in experiment [1], in experiment [2], in [4], in experiment [6], in experiment [14] and in experiment [15] was “inactive” each time. Also, the Potency result in experiment [8] and in experiment [9] was “inactive” each time. Moreover, the activation in experiment [3] was 0.812% (inactive). In experiment [4], the viability change worked out at 3.91%. The call in experiment [5] and in experiment [7] was inactive.
With `NCCc1cnc[nH]1`, the Potency result in experiment [1], in experiment [2], in [4], in experiment [6], in experiment [12] and in [15] was “inactive” throughout. Further, in [9], the Potency result was “inactive”. Further, in [3], the activation is 1.06% (inactive). Further, the viability change in experiment [4] was 1.05%. For the same compound, the compound was classed as inactive in [5] and in experiment [7]. For the same compound, in experiment [8], the Potency was 44.7 µM (active) and inactive.
Take `CCCNCC(O)COc1ccccc1C(=O)CCc1ccccc1` (stereo not given): the Potency result in experiment [1], in [2], in [6] and in experiment [15] was “inactive” throughout. For the same compound, in experiment [3], the activation is 4% (inactive). The compound was classed as inactive in [5] and in experiment [7].
Consider `CN1CCC(=C2c3ccccc3CC(=O)c3sccc32)CC1`, for which the Potency result in experiment [1], in [2], in [4], in [6], in [12] and in experiment [15] was “inactive” throughout. For the same compound, the Potency result in experiment [8] is “inactive”. Moreover, in experiment [4], the viability change was -3.17%. Besides, the call in experiment [5], in experiment [7], in experiment [13] and in experiment [10] was inactive.
Turning to `CCc1cccc2c3c([nH]c12)C(CC)(CC(=O)O)OCC3` (stereo not given), the Potency entry in experiment [1], in experiment [2], in experiment [4], in experiment [6], in experiment [14] and in [15] was “inactive” throughout. The Potency result in [8] and in [9] was “inactive” throughout. Besides, in experiment [4], the viability change was -5.62%. Moreover, the compound was called inactive in [5] and in [7].
With `CN1C2CCC1CC(OC(=O)C(CO)c1ccccc1)C2` (stereo not given), the Potency result in [1], in [2], in experiment [4], in experiment [6], in experiment [12] and in experiment [15] was “inactive” in each case. The Potency result in experiment [9] was “inactive”. Moreover, the viability change in experiment [4] was 0.769% and 1.89%. The compound was called inactive in experiment [5] and in experiment [7].
Take `O=C(C1CCCCC1)N1CC(=O)N2CCc3ccccc3C2C1` (stereo not given): the Potency entry in experiment [1], in experiment [2], in experiment [6], in [12], in [8] and in experiment [9] was “inactive” throughout. In experiment [3], the activation is 0.312% (inactive). The compound was classed as inactive in experiment [5] and in [7].
For the compound `O=C(c1ccc(F)cc1)C1CCN(CCn2c(=O)[nH]c3ccccc3c2=O)CC1`, the Potency entry in experiment [1], in experiment [2], in [4], in experiment [6], in experiment [14] and in experiment [12] was “inactive” throughout. Further, the Potency entry in [15], in [8] and in [9] was “inactive” each time. Moreover, the viability change in [4] was 2.61%. The compound was called inactive in [5], in experiment [7], in experiment [13] and in experiment [10].
As for `Cc1ccccc1N1C(=O)c2cc(S(N)(=O)=O)c(Cl)cc2NC1C` (stereo not given), the Potency entry in experiment [1], in [2], in [4], in [6], in experiment [14] and in experiment [12] was “inactive” throughout. For the same compound, the Potency result in [8] and in experiment [9] was “inactive” throughout. Moreover, the viability change in experiment [4] amounted to 10.1%. The outcome in [5], in experiment [7] and in [13] was inactive.
In the case of `CN(C)CCOC(c1ccccc1)c1ccccc1`, the Potency entry in experiment [1], in [2], in [4], in experiment [6] and in experiment [12] was “inactive” in each case. For the same compound, the activation in [3] was -3.31% (inactive). Moreover, the viability change in experiment [4] was 2.71%. In addition, the outcome in experiment [5], in experiment [7], in experiment [13], in experiment [16] and in experiment [17] was inactive.
Take `CCC1(C)CC(=O)NC1=O` (stereo not given): the Potency entry in experiment [1], in [2], in experiment [4], in [6], in experiment [12] and in [15] was “inactive” each time. Besides, the Potency entry in experiment [8] and in experiment [9] was “inactive” throughout. The activation in experiment [3] is 1.44% (inactive). The viability change in experiment [4] was 4.35%. Also, the compound was called inactive in experiment [5] and in experiment [7].
